Records with an inconclusive call do not appear. Active and inactive are the calls of the source. How the source made its calls: active means hit-call score of the fitted dose curve at least 0.9, where 1 is the maximum; inconclusive means response in the unintended direction; inactive means score below 0.9.
What was measured:
[1] = TOX21_p53_BLA_p2_viability: Viability Assessment in the Tox21 HCT-116 p53 Agonism Beta-lactamase Assay, Phase 2 (AID 2283591);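 further: compound exposure lasted 16 h at 37 °C; actives lower the ATP signal meaning cytotoxicity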
Outline: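 Cytotoxicity readout: CellTiter-Glo ATP luminescence, 30 min at room temperature, after the beta-lactamase read. Cells were HCT116 exposed 16 h at 37C to compounds pin-transferred at 217-fold dilution from DMSO stocks.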

[2] = TOX21_p53_BLA_p4_viability: Viability Assessment in the Tox21 HCT-116 p53 Agonism Beta-lactamase Assay, Phase 4 (AID 2283597);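 further: hits lower the luminescence signal meaning cytotoxicity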
Outline: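 In this multiplexed secondary endpoint, HCT116 cells (4000 per well, compound at 5 h, 16 h treatment) received CellTiter-Glo after the beta-lactamase read. Luminescence after 30 min RT reflects ATP, and falling signal marks cytotoxicity.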

[3] = molecular target: Cellular tumor antigen p53 (Homo sapiens) (UniProt P04637); assay: TOX21_p53_BLA_p2_ratio: Tox21 HCT-116 p53 Agonism Beta-lactamase Assay, Ratio, Phase 2 (AID 2283592)
Sequence of Cellular tumor antigen p53 (Homo sapiens) (P04637 whole entry, looked up): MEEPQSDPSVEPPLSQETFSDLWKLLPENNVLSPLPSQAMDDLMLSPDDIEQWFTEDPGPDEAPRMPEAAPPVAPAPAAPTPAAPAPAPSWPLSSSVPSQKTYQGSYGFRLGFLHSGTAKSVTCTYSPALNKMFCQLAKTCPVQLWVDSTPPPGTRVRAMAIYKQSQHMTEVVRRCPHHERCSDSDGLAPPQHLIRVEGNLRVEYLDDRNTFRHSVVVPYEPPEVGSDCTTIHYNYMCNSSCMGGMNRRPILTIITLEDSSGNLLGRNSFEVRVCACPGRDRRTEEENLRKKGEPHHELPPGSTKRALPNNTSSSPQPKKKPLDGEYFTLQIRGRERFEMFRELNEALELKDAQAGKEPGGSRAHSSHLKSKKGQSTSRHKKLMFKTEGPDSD
Outline: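 DMSO-normalized, positive-direction endpoint derived from the 460 nm/530 nm FRET ratio in HCT116 p53 beta-lactamase reporter cells exposed 16 h at 37C and loaded with CCF4-AM for 2 h.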

[4] = molecular target: Cellular tumor antigen p53 (Homo sapiens) (UniProt P04637); assay: TOX21_p53_BLA_p5_ratio: Tox21 HCT-116 p53 Agonism Beta-lactamase Assay, Ratio, Phase 5 (AID 2283599)
Outline: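 Beta-lactamase reporter ratio (blue 460 nm over green 530 nm, 405 nm excitation) after 2 h CCF4-AM loading, in HCT-116 cells exposed 16 h at 37 C to compounds pinned at 217-fold dilution. Increases relative to DMSO baseline scored.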

[5] = TOX21_p53_BLA_p3_viability: Viability Assessment in the Tox21 HCT-116 p53 Agonism Beta-lactamase Assay, Phase 3 (AID 2283593);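 further: cells exposed to compound for 16 h before reading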
Outline: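 Cellular ATP was quantified by CellTiter-Glo luminescence, read after 30 min at room temperature. Beforehand, HCT116 cells (4000/well) received compound 5 h post-seeding, 217-fold diluted from DMSO, then incubated 16 h at 37C.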

[6] = molecular target: Cellular tumor antigen p53 (Homo sapiens) (UniProt P04637); assay: TOX21_p53_BLA_p3_ratio: Tox21 HCT-116 p53 Agonism Beta-lactamase Assay, Ratio, Phase 3 (AID 2283596)
Outline: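 Cells were seeded at 4000/well, rested 5 h at 37C, then dosed with DMSO compound solutions (217-fold dilution) for 16 h. CCF4-AM substrate was loaded for 2 h at room temperature, and the 460/530 nm emission ratio was fitted for gain of signal versus DMSO.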

[7] = TOX21_p53_BLA_p5_viability: Viability Assessment in the Tox21 HCT-116 p53 Agonism Beta-lactamase Assay, Phase 5 (AID 2283600)
Outline: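 Here cell health was gauged by ATP levels in wells holding 4000 cells, each treated 16 h with DMSO-delivered compounds at 217-fold dilution; reduced luminescence marked toxicity.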

Measured: outcome

CC1=CC[C@H]2C[C@@H]1C2(C)C
inactive: [1] | [2]

O=C1CC2CC1C1CCCC21 (configuration not stated)
inactive: [3] | [2] | [4]

CCCCCCC1(C)CCC(=O)O1 (configuration not stated)
inactive: [3] | [5] | [6] | [2]

CC(=O)OCC(=O)[C@@]12N=C(C)O[C@@H]1C[C@H]1[C@@H]3CCC4=CC(=O)C=C[C@]4(C)[C@H]3[C@@H](O)C[C@@]12C
inactive: [1] | [3] | [2] | [7]

CC(=O)Oc1ccc(C(C)=O)cc1
inactive: [1] | [5] | [6] | [4] | [7]

O=c1n(CCO)c(=O)n(CCO)c(=O)n1CCO
inactive: [1] | [6] | [2] | [4] | [7]

CCC(C)OC(=O)c1ccc(O)cc1 (configuration not stated)
inactive: [3] | [5] | [6] | [4] | [7]

Cc1cccc(OCCOc2cccc(C)c2)c1
inactive: [3] | [5] | [6]

CCOc1ccc(N)c([N+](=O)[O-])c1
inactive: [3] | [5] | [4] | [7]

CCN(CCC#N)c1ccc(N=Nc2c(Cl)cc([N+](=O)[O-])cc2Cl)cc1
inactive: [3] | [5] | [6] | [2] | [4] | [7]

O=C1CCCC(=O)O1
inactive: [3] | [2] | [4] | [7]

COC(=O)/C=C\C(=O)O
inactive: [1] | [5] | [4] | [7]

CC(=O)OCCC1CCCCC1
inactive: [3] | [5] | [6] | [2]

[Cl][Nd]([Cl])[Cl]
inactive: [1] | [5] | [2] | [4]

O=C(c1ccccc1)c1ccc(O)c(O)c1O
inactive: [1] | [3] | [6] | [4]

CCN(CC#N)c1cccc(C)c1
inactive: [3] | [2]

COC(=O)c1cc(Cl)ccc1[N+](=O)[O-]
inactive: [1] | [3] | [6] | [4]

C=C(C)c1cccc(C(C)(C)N=C=O)c1
inactive: [3] | [5] | [4] | [7]

COC(=O)/C=C/C(C)=C\C=C\C(C)=C\C=C\C=C(C)\C=C\C=C(C)\C=C\C(=O)O
inactive: [3] | [5] | [6] | [2] | [4]

Cc1cc(C)c(C)cc1C
inactive: [3] | [6] | [4] | [7]

CNC(=S)N(C)C
inactive: [3] | [5] | [6] | [2] | [4]

O=c1[nH]c(=O)c2[nH]c(=O)[nH]c2[nH]1
inactive: [1] | [3] | [4]

OC1OCCOC1O (configuration not stated)
inactive: [3] | [5] | [6] | [2]

C=CCOc1c(Br)cc(Br)cc1Br
inactive: [1] | [5] | [6] | [7]

OCCNCc1ccccc1
inactive: [5] | [6] | [2] | [4] | [7]

Cc1ccc(N/N=c2\c(=O)cc/c(=N/Nc3ccc(S(=O)(=O)O)cc3)c2=O)c(C)c1
inactive: [1] | [5] | [2] | [4] | [7]

CCCCCCC(O)CO (configuration not stated)
inactive: [3] | [5] | [6] | [2] | [4] | [7]

N#[N+]c1ccc2c(S(=O)(=O)[O-])cccc2c1O
inactive: [1] | [3] | [6] | [2] | [4] | [7]

Cc1cc(C)c(C(=O)O)c(C)c1
inactive: [3] | [6] | [4]

c1ccc(-c2ccccn2)nc1
inactive: [1] | [3] | [6] | [2] | [7]

C=C1[C@H]2CC[C@@H]3[C@H]2C(C)(C)CCC[C@]13C
inactive: [6] | [2]

CNC(=S)NN
inactive: [3] | [6] | [7]

CCCOC(=O)CCCCC(=O)OCCC
inactive: [3] | [5] | [6] | [2] | [7]

c1ccc(CCCc2ccncc2)cc1
inactive: [1] | [3] | [6] | [7]

CO[Si](OC)(OC)c1ccccc1
inactive: [3] | [6] | [2]

C=C(C)C(=O)OCC(C)C
inactive: [1] | [5] | [6] | [4]

Source: PubChem BioAssay (EPA / NIEHS)
